# Measured values reported in PubChem BioAssay AID1159580 (chemical genetic matrix, 2015).
# Among all 5,500 compounds or so, about 2,000 (36%) were called active. Roughly 18% stayed inconclusive and do not appear here. Some of the results follow. Unmarked numbers belong to inactive results. Cut-off read from the data, not from the text of the source: active = normalized growth mostly below about 0.91 (no sharp cut-off); inconclusive = no clear call, values can overlap the other calls; inactive = mostly above about 0.92.
# Assay: chemical genetic growth profiling, strain panel (AID 1159580);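 note: tested at 20 µM; growth read once vehicle control cultures reached saturation at 30 °C; 1 = growth at the plate median or of vehicle wells; lower values mean less growth of the strain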
# Conditions: S. cerevisiae deletion strains, growth OD
compound,measurement,setting,value
N/C(CSc1ccc(Cl)cc1)=N/OC(=O)c1ccc(C(F)(F)F)cc1,normalized growth,"locus YAR019C, strain CDC15, stronger effect = lower value",0.853 (active)
same,normalized growth,"locus YBL105C, strain PKC1, stronger effect = lower value",0.895 (active)
same,normalized growth,"locus YBR135W, strain CKS1, stronger effect = lower value",0.89 (active)
same,normalized growth,"locus YBR136W, strain MEC1, stronger effect = lower value",0.889 (active)
same,normalized growth,"locus YBR160W, strain CDC28, stronger effect = lower value",0.874 (active)
same,normalized growth,"locus YDL017W, strain CDC7, stronger effect = lower value",0.893 (active)
same,normalized growth,"locus YDL028C, strain MPS1, stronger effect = lower value",0.847 (active)
same,normalized growth,"locus YDL101C, strain DUN1, stronger effect = lower value",0.867 (active)
same,normalized growth,"locus YDL108W, strain KIN28, stronger effect = lower value",0.881 (active)
same,normalized growth,"locus YDL132W, strain cdc53, stronger effect = lower value",0.886 (active)
same,normalized growth,"locus YDL214C, strain PRR2, stronger effect = lower value",0.798
same,normalized growth,"locus YDR052C, strain DBF4, stronger effect = lower value",0.912
same,normalized growth,"locus YDR054C, strain cdc34, stronger effect = lower value",0.87 (active)
same,normalized growth,"locus YDR226W, strain ADK1, stronger effect = lower value",0.867 (active)
same,normalized growth,"locus YDR477W, strain SNF1, stronger effect = lower value",0.798
same,normalized growth,"locus YER123W, strain YCK3, stronger effect = lower value",0.774
same,normalized growth,"locus YER133W, strain GLC7, stronger effect = lower value",0.853
same,normalized growth,"locus YFL009W, strain cdc4, stronger effect = lower value",0.841 (active)
same,normalized growth,"locus YFL029C, strain CAK1, stronger effect = lower value",0.853 (active)
same,normalized growth,"locus YFR003C, strain YPI1, stronger effect = lower value",0.908
same,normalized growth,"locus YFR019W, strain FAB1, stronger effect = lower value",0.766 (active)
same,normalized growth,"locus YFR028C, strain CDC14, stronger effect = lower value",0.86 (active)
same,normalized growth,"locus YGR040W, strain KSS1, stronger effect = lower value",0.816
same,normalized growth,"locus YGR052W, strain FMP48, stronger effect = lower value",0.838
same,normalized growth,"locus YGR092W, strain DBF2, stronger effect = lower value",0.805
same,normalized growth,"locus YHR030C, strain SLT2, stronger effect = lower value",0.422 (active)
same,normalized growth,"locus YHR079C, strain IRE1, stronger effect = lower value",0.739
same,normalized growth,"locus YHR082C, strain KSP1, stronger effect = lower value",0.788
same,normalized growth,"locus YHR205W, strain SCH9, stronger effect = lower value",0.604
same,normalized growth,"locus YIL147C, strain SLN1, stronger effect = lower value",0.876 (active)
same,normalized growth,"locus YJL095W, strain BCK1, stronger effect = lower value",0.7
same,normalized growth,"locus YJL128C, strain PBS2, stronger effect = lower value",0.889
same,normalized growth,"locus YJL157C, strain FAR1, stronger effect = lower value",0.826
same,normalized growth,"locus YJR016C, strain ILV3, stronger effect = lower value",0.889 (active)
same,normalized growth,"locus YJR066W, strain TOR1 (second series), stronger effect = lower value",0.687
same,normalized growth,"locus YJR066W, strain TOR1, stronger effect = lower value",0.651
same,normalized growth,"locus YKL048C, strain ELM1, stronger effect = lower value",0.953
same,normalized growth,"locus YKL067W, strain YNK1, stronger effect = lower value",0.826
same,normalized growth,"locus YKL101W, strain HSL1, stronger effect = lower value",0.863
same,normalized growth,"locus YKL193C, strain SDS22, stronger effect = lower value",0.885 (active)
same,normalized growth,"locus YKL203C, strain TOR2, stronger effect = lower value",0.859
same,normalized growth,"locus YLR113W, strain HOG1, stronger effect = lower value",0.619 (active)
same,normalized growth,"locus YLR133W, strain CKI1, stronger effect = lower value",0.822
same,normalized growth,"locus YLR403W, strain SFP1, stronger effect = lower value",0.761
same,normalized growth,"locus YML070W, strain DAK1, stronger effect = lower value",0.852
same,normalized growth,"locus YMR001C, strain CDC5, stronger effect = lower value",0.866 (active)
same,normalized growth,"locus YMR205C, strain PFK2 (second series), stronger effect = lower value",0.836
same,normalized growth,"locus YMR277W, strain FCP1, stronger effect = lower value",0.855 (active)
same,normalized growth,"locus YNL006W, strain LST8, stronger effect = lower value",0.892 (active)
same,normalized growth,"locus YNL020C, strain ARK1, stronger effect = lower value",0.836
same,normalized growth,"locus YNL161W, strain CBK1, stronger effect = lower value",0.9
same,normalized growth,"locus YNL183C, strain NPR1, stronger effect = lower value",0.82
same,normalized growth,"locus YNL207W, strain RIO2, stronger effect = lower value",0.874 (active)
same,normalized growth,"locus YNL222W, strain SSU72, stronger effect = lower value",0.872 (active)
same,normalized growth,"locus YNL307C, strain MCK1 (second series), stronger effect = lower value",0.786
same,normalized growth,"locus YOL078W, strain AVO1, stronger effect = lower value",0.877 (active)
same,normalized growth,"locus YOL136C, strain PFK27, stronger effect = lower value",0.852
same,normalized growth,"locus YOR061W, strain CKA2, stronger effect = lower value",0.803
same,normalized growth,"locus YOR119C, strain RIO1, stronger effect = lower value",0.845
same,normalized growth,"locus YOR231W, strain MKK1, stronger effect = lower value",0.791
same,normalized growth,"locus YOR329C, strain SCD5, stronger effect = lower value",0.9 (active)
same,normalized growth,"locus YPL031C, strain PHO85, stronger effect = lower value",0.807
same,normalized growth,"locus YPL153C, strain RAD53, stronger effect = lower value",0.811
same,normalized growth,"locus YPL204W, strain HRR25, stronger effect = lower value",0.786
same,normalized growth,"locus YPL209C, strain IPL1, stronger effect = lower value",0.892 (active)
same,normalized growth,"locus YPL256C, strain CLN2, stronger effect = lower value",0.647 (active)
same,normalized growth,"locus YPR025C, strain CCL1, stronger effect = lower value",0.886 (active)
same,normalized growth,"locus YPR106W, strain ISR1, stronger effect = lower value",0.875 (active)
same,normalized growth,"locus YPR111W, strain DBF20, stronger effect = lower value",0.855 (active)
same,normalized growth,"strain NNK1, stronger effect = lower value",0.862 (active)
same,normalized growth,"strain TSCII, stronger effect = lower value",0.85 (active)
